Source: ChEMBL document CHEMBL1961873, “Compounds: GSK PKIS; Assays: Nanosyn kinase panel” (2012)

Each molecule was assayed against Tyrosine-protein kinase SYK (Homo sapiens) (UniProt P43405). Conditions: at 0.1 µM.

SMILES | inhibition [%]
COc1cc2ncnc(Nc3ccc(C)c(O)c3)c2cc1OC | -4.37
Cc1cc(-c2ccccn2)cc(C)c1/C=C/c1cncc(-c2nn[nH]n2)c1 | -0.33
CC(C)c1ccc2c(c1)NC(=O)/C2=N/Nc1ccc(S(N)(=O)=O)cc1 | 1.61
CCn1c(-c2nonc2N)nc2ccc(F)cc21 | 3.17
CN(c1ccc(NC(=O)Nc2ccc(OC(F)(F)F)cc2)cc1)c1ccnc(Nc2cccc(S(N)(=O)=O)c2)n1 | -1.49
c1ccc(Nc2ncc(-c3ccccc3)o2)cc1 | 1.8
CCOc1nccc2c1nc(-c1nonc1N)n2CC | 1.77
COc1cccc(-n2ncc3c(N/N=C/c4ccc(S(C)(=O)=O)cc4)ncnc32)c1 | -2.46
Cc1ccc2c(-c3ccnc(Nc4cccc(C(F)(F)F)c4)n3)c(-c3ccccc3)nn2n1 | 0.45
NS(=O)(=O)c1cccc(Nc2cc(-c3ccc(F)cc3)n[nH]2)c1 | -3.53
c1ccc(Cc2nc3ccc(Nc4ncnc5ccccc45)cc3[nH]2)cc1 | 8.94
CN1CCN(C(=O)c2ccc(NC(=O)Nc3ccc(N(C)c4ccnc(Nc5ccc(CS(C)(=O)=O)cc5)n4)cc3)cc2)CC1 | -0.89
Nc1nccc(-c2c(-c3ccc(F)cc3)ncn2CCCN2CCOCC2)n1 | -6.28
COc1cc(/C=N/Nc2ncnc3c2cnn3C(C)C)ccc1O | -1.05
O=C(Nc1ccc(Oc2ccc3[nH]c(NC(=O)c4ccco4)nc3c2)cc1)Nc1cc(C(F)(F)F)ccc1F | 1.01
Cc1ccc(Nc2ccnc(Nc3cccc(C(N)=O)c3)n2)cc1O | -7.65

SMILES | inhibition [%]
COC(=O)c1cncc(/C=C/c2c(C)cc(O)cc2C)c1 | -5.74
Cc1cc(O)cc(C)c1/C=C/c1cncc(C(=O)N(C)C)c1 | -1.67
NC(=O)c1cccc(Nc2nccc(Nc3cccc(F)c3)n2)c1 | 0.43
COc1cc2ncnc(Nc3ccc4c(cnn4Cc4ccccc4)c3)c2cc1OC | 4.44
CCn1c(-c2nonc2N)nc2c(C#CC(C)(C)O)nc(OCCNC)cc21 | 1.27
Nc1nccc(C#Cc2cncnc2Nc2ccc(OCc3cccc(F)c3)c(Cl)c2)n1 | -6.1
COC(=O)Nc1nc2cc(Oc3ccc(NC(=O)Nc4cccc(Br)c4)cc3)ccc2[nH]1 | -1.46
O=C1Nc2ccccc2/C1=C/Nc1ccc2[nH]c(=O)[nH]c2c1 | 3.76
NS(=O)(=O)c1ccc(Nc2cc(-c3cccc(O)c3)n[nH]2)cc1 | -3.9
COc1cc2ncn(-c3cc(OCc4ccccc4S(C)(=O)=O)c(C#N)s3)c2cc1OC | -8.27
CC(C)c1ccc(Nc2nccc(-c3cnn4ncccc34)n2)cc1 | -6.64
NS(=O)(=O)c1ccc(N/N=C2\C(=O)Nc3ccc(Cl)cc32)cc1 | -0.57
FC(F)(F)c1ccc(-c2nn3ncccc3c2-c2ccnc(Nc3ccc4c(c3)OCCO4)n2)cc1 | 3.37
Nc1ccc(C#Cc2cncnc2Nc2ccc(OCc3cccc(F)c3)c(Cl)c2)cc1 | -0.35
Cc1ccc(O)cc1Nc1ccnc2ccc(S(C)(=O)=O)cc12 | -7.79
NS(=O)(=O)c1ccc(NC=C2C(=O)Nc3ccc4ncsc4c32)cc1 | -8.02

What follows are molecules tested against Tyrosine-protein kinase SYK (Homo sapiens) (UniProt P43405). Conditions: at 1 µM.

SMILES | inhibition [%]
COc1cc2ncnc(Nc3ccc(C)c(O)c3)c2cc1OC | 0.27
Cc1cc(-c2ccccn2)cc(C)c1/C=C/c1cncc(-c2nn[nH]n2)c1 | -0.42
CC(C)c1ccc2c(c1)NC(=O)/C2=N/Nc1ccc(S(N)(=O)=O)cc1 | 1.53
CCn1c(-c2nonc2N)nc2ccc(F)cc21 | -1.93
c1ccc(Nc2ncc(-c3ccccc3)o2)cc1 | 3.14
CCOc1nccc2c1nc(-c1nonc1N)n2CC | 1.57
COc1cccc(-n2ncc3c(N/N=C/c4ccc(S(C)(=O)=O)cc4)ncnc32)c1 | -1.66
Cc1ccc2c(-c3ccnc(Nc4cccc(C(F)(F)F)c4)n3)c(-c3ccccc3)nn2n1 | -5.34
NS(=O)(=O)c1cccc(Nc2cc(-c3ccc(F)cc3)n[nH]2)c1 | -1
CCCN1CCCC(c2ccc(Nc3nc(Nc4cc(F)ccc4C(N)=O)c4cc[nH]c4n3)c(OC)c2)C1 (stereo not given) | 75.8
c1ccc(Cc2nc3ccc(Nc4ncnc5ccccc45)cc3[nH]2)cc1 | -0.79
CN1CCN(C(=O)c2ccc(NC(=O)Nc3ccc(N(C)c4ccnc(Nc5ccc(CS(C)(=O)=O)cc5)n4)cc3)cc2)CC1 | -2.49
N#Cc1cccc(Nc2nccc(-c3cnn4ncccc34)n2)c1 | 53.2
Nc1nccc(-c2c(-c3ccc(F)cc3)ncn2CCCN2CCOCC2)n1 | -0.03
COc1cc(/C=N/Nc2ncnc3c2cnn3C(C)C)ccc1O | 35.4
O=C(Nc1ccc(Oc2ccc3[nH]c(NC(=O)c4ccco4)nc3c2)cc1)Nc1cc(C(F)(F)F)ccc1F | -2.67
Cc1ccc(Nc2ccnc(Nc3cccc(C(N)=O)c3)n2)cc1O | 14.2

SMILES | inhibition [%]
COC(=O)c1cncc(/C=C/c2c(C)cc(O)cc2C)c1 | -1.42
Cc1cc(O)cc(C)c1/C=C/c1cncc(C(=O)N(C)C)c1 | 2.96
NC(=O)c1cccc(Nc2nccc(Nc3cccc(F)c3)n2)c1 | -2.49
COc1cc2ncnc(Nc3ccc4c(cnn4Cc4ccccc4)c3)c2cc1OC | 0.48
CCn1c(-c2nonc2N)nc2c(C#CC(C)(C)O)nc(OCCNC)cc21 | 0.91
Nc1nccc(C#Cc2cncnc2Nc2ccc(OCc3cccc(F)c3)c(Cl)c2)n1 | -0.63
COC(=O)Nc1nc2cc(Oc3ccc(NC(=O)Nc4cccc(Br)c4)cc3)ccc2[nH]1 | 0.53
O=C1Nc2ccccc2/C1=C/Nc1ccc2[nH]c(=O)[nH]c2c1 | -5.15
NS(=O)(=O)c1ccc(Nc2cc(-c3cccc(O)c3)n[nH]2)cc1 | -0.51
COc1cc2ncn(-c3cc(OCc4ccccc4S(C)(=O)=O)c(C#N)s3)c2cc1OC | -2.95
CC(C)c1ccc(Nc2nccc(-c3cnn4ncccc34)n2)cc1 | 9.02
NS(=O)(=O)c1ccc(N/N=C2\C(=O)Nc3ccc(Cl)cc32)cc1 | -3.16
FC(F)(F)c1ccc(-c2nn3ncccc3c2-c2ccnc(Nc3ccc4c(c3)OCCO4)n2)cc1 | 0.25
Nc1ccc(C#Cc2cncnc2Nc2ccc(OCc3cccc(F)c3)c(Cl)c2)cc1 | -2.35
Cc1ccc(O)cc1Nc1ccnc2ccc(S(C)(=O)=O)cc12 | -3.99
NS(=O)(=O)c1ccc(NC=C2C(=O)Nc3ccc4ncsc4c32)cc1 | 3.68
